Laboratory results taken from ChEMBL document CHEMBL1157539, “Thousands of chemical starting points for antimalarial lead identification” (Nature, 2010).

What was measured:
Format in all cases: functional
[1] = test system: Plasmodium falciparum; experiment: GSK_TCMDC: Inhibition of Plasmodium falciparum 3D7 in whole red blood cells, using parasite LDH activity as an index of growth. Test compounds present at 2uM
[2] = test system: Plasmodium falciparum; experiment: GSK_TCMDC: Inhibition of Plasmodium falciparum Dd2 in whole red blood cells, using parasite LDH activity as an index of growth. Test compounds present at 2uM
[3] = test system: HepG2; experiment: GSK_TCMDC: Percent inhibition of human HepG2 cell line. Test compounds present at 10uM.

| SMILES | Inhibition [1] | Inhibition [2] | Inhibition [3] |
| --- | --- | --- | --- |
| O=C(/C=C/c1ccc(Cl)c(Cl)c1)NCCCCCN1CCCN(C(=S)Nc2ccc(Cl)cc2)CC1 | 86% | 10% | 7% |
| CCCCc1cc(O)c2c(c1)OC(C)(C)C=C2C1=CCN(Cc2ccccc2)CC1 | 98% | 3% | 9% |
| O=C(/C=C/c1ccc(Cl)c(Cl)c1)NCCCCCN1CCC(NC(=O)Nc2ccc([N+](=O)[O-])cc2)CC1 | 100% | 2% | 20% |
| COc1cc2nc(N(C)CC3COc4ccccc4O3)nc(N)c2cc1OC.Cl (stereo not drawn) | 94% | 26% | 11% |
| CCC[C@@H]([C@@H](CC(C)C)C(=O)N[C@@H](CCC/N=C(/N)NS(C)(=O)=O)C(=O)Nc1nccs1)N(O)C=O | 95% | 41% | 10% |
| Cc1cccc2nc(-c3ccc(-c4ccc(NC(=O)Nc5ccc(Cl)c(Cl)c5)cc4)cc3)[nH]c12 | 100% | 100% | 37% |
| Cc1ccc2nc(Cl)c3cc(C(=O)NCCCN4CCCC4)sc3c2c1 | 89% | 40% | 26% |
| CCCNCc1ccc(-c2ccc(CN(CCOC)C(=O)c3cnc(C)cn3)cc2)nc1.O=C(O)C(F)(F)F | 81% | 14% | 0% |
| Cl.Oc1ccc2ccccc2c1CNCCC1CCCCC1 | 99% | 99% | 16% |
| O=C(/C=C/c1ccc(Cl)c(Cl)c1)NCCCCCN1CCC(NC(=O)Nc2ccc(C(F)(F)F)cc2)C1 (stereo not drawn) | 100% | 6% | 11% |
| Cc1ccccc1Cn1c(CN2CCC(C(=O)NC3CC3)CC2)cc2ccccc21 | 97% | 96% | 7% |
| CN(C)CCCOc1ccc(CNCC(C)(C)c2nc(-c3ccc(Cl)c(O)c3)c(-c3ccncc3)[nH]2)cc1.Cl | 100% | 58% | 64% |
| COc1cccc(CNC(=O)c2cccc(-c3ccc(CN4CCC(N5CCCC5)CC4)cc3)n2)c1.O=C(O)C(F)(F)F | 100% | 76% | 16% |
| CC(C)c1ccc2oc(-c3ccc(NC(=O)c4ccc([N+](=O)[O-])o4)cc3)nc2c1 | 100% | 95% | 99% |
| O=C(C=Cc1ccc(Cl)c(Cl)c1)NC1CCN(CCc2ccccc2)CC1.O=C(O)C(F)(F)F | 97% | 13% | 6% |
| CN1CCN(Cc2cc(NC(=O)c3ccc(-c4ccc(Cl)cc4Cl)cc3)ccc2-c2ccccc2)CC1 | 95% | 21% | 52% |
| O=C(Cn1c(SCc2cccc(F)c2F)cc(=O)c2ccccc21)N(Cc1ccc(-c2ccc(C(F)(F)F)cc2)cc1)C1CCN(CCO)CC1 | 89% | 81% | 50% |
| Cc1cccc2nc(-c3ccc(-c4cccc(NC(=O)Nc5ccc(Cl)c(Cl)c5)c4)s3)[nH]c12 | 100% | 36% | 46% |
| Cc1nc2nc(N)nc(N)c2c(C)c1Cc1ccccc1.Cl | 95% | 0% | 62% |
| COc1cccc(C2CCN(CCN3CCC(NC(=O)c4ccc(-c5ccc(C(F)(F)F)cc5)cc4)CC3)CC2)c1 | 99% | 99% | 46% |
| CC(COc1ccc2c(c1)OC(C)(C)CC2c1ccccc1)NCC(O)c1cccc(Cl)c1.Cl (stereo not drawn) | 98% | 96% | 1% |

| SMILES | Inhibition [1] | Inhibition [2] | Inhibition [3] |
| --- | --- | --- | --- |
| CCOc1ccc(C2CCN(CCCCNC(=O)c3ccc(NC(=O)c4ccc(Cl)cc4)cc3)CC2)c(OCC)c1.Cl | 100% | 95% | 14% |
| COc1ccc(CCn2c(=N)c(C(=O)NCc3cccnc3)cc3c(=O)n4cccc(C)c4nc32)cc1 | 92% | 12% | 5% |
| FC(F)(F)c1ccc2[nH]c(-c3ccc(-c4ccc(CNCCc5ccncc5)cc4)cc3)nc2c1.O=C(O)C(F)(F)F | 100% | 100% | 26% |
| CCN1CCC(NCc2ccc(-c3ccc(Cl)cc3)cc2)CC1 | 100% | 33% | 25% |
| COc1ccc(C[C@H](N)C(=O)N[C@H]2[C@@H](O)[C@H](n3cnc4c(N(C)C)ncnc43)O[C@@H]2CO)cc1 [PUROMYCIN] | 100% | 100% | 99% |
| CN/C(=C\[N+](=O)[O-])NCCSCc1cc(C)c(CN(C)C)s1 | 98% | 96% | 48% |
| COc1ccccc1CNC(=O)c1cc(OC)c(OC)cc1NC(=O)c1cccs1 | 88% | 71% | 12% |
| Cc1cc2c(cc1C(F)(F)F)N(C(=O)Nc1ccc(C(=O)NC3CCN(Cc4ccccc4)C3)cc1)CC2 (stereo not drawn) | 100% | 48% | 19% |
| CNC(=O)c1cnc(Nc2ccc(N3CCN(C)CC3)cc2)nc1Nc1cccc(OC(C)C)c1.O=C(O)C(F)(F)F | 100% | 100% | 16% |
| CC(C)(C)c1ccc(NC(=O)c2cccc(CN3CCCN(Cc4ccc(F)cc4)CC3)c2)cc1.O=C(O)C(F)(F)F | 88% | 2% | 35% |
| Clc1ncccc1-c1nc(NCCC(c2ccccc2)c2ccccc2)no1 | 94% | 82% | 12% |
| Cc1ccc(-c2nc3cc(NC(=O)c4ccc([N+](=O)[O-])o4)ccc3o2)cc1Cl | 100% | 97% | 24% |
| Cc1ccc(O)cc1Nc1c(C(N)=O)cnc2ccc(-c3cncs3)cc12 | 100% | 99% | 21% |
| O=C(NCc1cccc(F)c1)c1ccc(O)c(-c2cc(Cl)cc(Cl)c2)c1 | 99% | 99% | 0% |
| Cc1ccc(O)c(-c2cc(C(=O)Nc3ccc(S(=O)(=O)N4CCCCCC4)cc3)[nH]n2)c1 | 100% | 80% | 25% |
| Cc1[nH]c2ccccc2c1C1CCN(CCCCNC(=O)c2ccc(-c3ccc(C#N)cc3)cc2)CC1 | 100% | 97% | 19% |
| CC(=O)c1ccc(NC(=O)Nc2ccc(N(C)c3ccnc(Nc4cccc(CS(C)(=O)=O)c4)n3)cc2)cc1 | 100% | 98% | 86% |
| Cc1ccc(Nc2nccc(Nc3ccc4c(c3)nc(Nc3cc(C(C)(C)C)on3)n4C)n2)cc1S(C)(=O)=O | 100% | 99% | 30% |
| CS(=O)(=O)NCCCNCc1ccc(-c2cccc(-c3nc4cc(C(F)(F)F)ccc4[nH]3)c2)cc1.O=C(O)C(F)(F)F | 100% | 83% | 17% |
| CC(C)n1ncc2c3c(N)nc(N)nc3ccc21 | 98% | 6% | 64% |
| Cc1cc(NC(=O)c2ccco2)ccc1OC1CCN(Cc2ccc(F)cc2)C1.O=C(O)C(F)(F)F (stereo not drawn) | 96% | 92% | 5% |

| SMILES | Inhibition [1] | Inhibition [2] | Inhibition [3] |
| --- | --- | --- | --- |
| Cl.Clc1ccc(OCCC2CCN(CCCCCCCN3CCC(CCOc4ccc(Cl)c(Cl)c4)CC3)CC2)cc1Cl | 99% | 82% | 100% |
| CS(=O)(=O)CCNc1nccc(N2CCc3ncnc(Nc4ccc(OCc5cccc(F)c5)c(Cl)c4)c3C2)n1 | 100% | 100% | 8% |
| Nc1cnc(C#Cc2cc3ncnc(N(CCN4CCOCC4)c4ccc(OCc5cccc(F)c5)c(Cl)c4)c3s2)cn1 | 87% | 57% | 0% |
| CCCCCn1c(Sc2ccc(C#N)c([N+](=O)[O-])c2)nnc1-c1cccs1 | 91% | 38% | 19% |
| CCC[C@@H](C(=O)NCCc1cccc(OC)c1)N1C(=O)c2c(ccc(OC)c2OC)C1C(=O)Nc1c(C)cccc1C (stereo partly drawn) | 94% | 32% | 6% |
| Cc1cccc(CN2CCCN(Cc3cccc(C(=O)Nc4ccc(C(C)(C)C)cc4)c3)CC2)c1.O=C(O)C(F)(F)F | 89% | 40% | 98% |
| c1cncc(-c2cc(N3CCc4ccccc4C3)nc(-c3ccncc3)n2)c1 | 100% | 100% | 56% |
| COc1nc2c(N3CCN(CCNCc4ccc5c(n4)NC(=O)CO5)CC3)ccnc2cc1F.Cl | 100% | 9% | 18% |
| Cc1ccc(Cn2cnc(N3CC(C)NC(C)C3)cc2=O)cc1NC(=O)Nc1ccc(-c2ccccc2)cc1.O=C(O)C(F)(F)F (stereo not drawn) | 96% | 15% | 18% |
| Br.Nc1ccc(-c2csc(Nc3ccncc3)n2)cc1 | 95% | 50% | 12% |
| COc1cc(C)ccc1S(=O)(=O)N1CCCCC(c2ccc(C(F)(F)F)cc2)=N1 | 92% | 89% | 16% |
| COc1ccc(NC(=O)CCNc2cc(C)nc(NCCc3ccccc3)n2)cc1.O=C(O)C(F)(F)F | 85% | 0% | 3% |
| Cc1nn(-c2cccc(C(F)(F)F)c2)c2sc(C(=O)NC3CCN(C(C)C)CC3)cc12 | 94% | 20% | 98% |
| COc1cc(CCCOc2c(N)nc(N)nc2N)cc(OC)c1OC | 88% | 0% | 8% |
| Cc1cc(N2CCCC2)nc(NC(=N)Nc2cccc(C(F)(F)F)c2)n1 | 100% | 100% | 33% |
| O=C(NC1CC1)c1ccc(N2CCOc3ccc(Cl)cc32)s1 | 94% | 73% | 8% |
| COc1ccc(CCN(C)CCOc2ccc(NC(=O)c3cccc4cc5ccccc5nc34)cc2)cc1OC | 100% | 99% | 37% |
| N=C(N)NC(=O)Nc1cc(Cl)c(Br)c(Cl)c1 | 100% | 100% | 6% |
| Br.CCC1N=C(N)N=C(N)N1OCCCOc1c(Cl)cc(Cl)cc1Cl (stereo not drawn) | 95% | 96% | 67% |
